hcDAF-12 act: H. contortus DAF-12 activation, primary screen; HEK293 hcDAF-12 lit1-tk-luc reporter, luminescence; 0% DMSO, 100% Δ7-dafachronic acid; AID 652067; activation, % at 6.8 µM; actives 1.4% (n = 370,000);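 active = activation above the mean of all tested compounds plus 3 SD, cut at about 5.5% in these data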
DAX1 inh-1: inhibits human nuclear receptor DAX1 | P51843 | HEK293 Gal4-DAX1 luciferase reporter, luminescence | inhibition, % at 6.75 µM | actives 0.99% (n = 340,000) | AID 504766;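 active = inhibition above the mean over all tested compounds plus 3 SD, cut at about 4.2% in these data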;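 also: inhibition shows as a rise in luminescence from relieved DAX1 repression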
DAX1 inh-2: blocks DAX1 repression of SF-1 activated StAR promoter; HEK293T StAR-luciferase reporter, SF-1/DAX-1 repression relief; inhibition, % at 6.8 µM; actives 1.1% (n = 370,000);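 active = inhibition above the mean over all tested compounds plus 3 SD, cut at about 3.6% in these data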;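 also: higher inhibition means more luminescence from relief of DAX-1 repression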
hgDAF-12 ag: hgDAF-12 agonism, primary luciferase screen; activation, % at 6.8 µM; HEK293 GAL4-hgDAF12 UAS-luciferase reporter, agonist luminescence; normalized to butyrate control; AID 687014; actives 1.8% (n = 370,000);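 active = activation above a cutoff set at the mean of all screened compounds plus 3 SD, cut at about 10% in these data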
ssDAF12 agonist: S. stercoralis DAF-12 activation, primary screen; HEK293 ssDAF-12/GRIP1 lit1-tk-luc reporter, luminescence; % of 3 µM dafachronic acid response; activation, % at 6.8 µM; actives 1% (n = 370,000); AID 652126;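 active = activation above the mean over all tested compounds plus 3 SD, cut at about 0.9% in these data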
hgDAF12 ag: hgDAF-12 agonism, confirmation assay. activation, % at 6.8 µM. actives 80% (n = 3,300). HEK293 GAL4-hgDAF12 luciferase reporter, agonist mode; percent of butyrate response. shares compounds with hgDAF-12 ag;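 active = mean activation over triplicate wells above the hit cutoff derived from the earlier primary screen, cut at about 11% in these data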
LXRb DAF12 ctr: activates human LXR-beta, counter-screen for DAF-12 agonists; shares compounds with hgDAF-12 ag; HEK293 Gal4-LXR luciferase reporter, 24 h; activation, % at 6.8 µM; 3,300 tested, under 10 active;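 active = mean activation of the triplicate above a set limit carried over from the primary screen, none filed active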
Target sequence (P55055 whole entry, looked up, the tested form may be a part): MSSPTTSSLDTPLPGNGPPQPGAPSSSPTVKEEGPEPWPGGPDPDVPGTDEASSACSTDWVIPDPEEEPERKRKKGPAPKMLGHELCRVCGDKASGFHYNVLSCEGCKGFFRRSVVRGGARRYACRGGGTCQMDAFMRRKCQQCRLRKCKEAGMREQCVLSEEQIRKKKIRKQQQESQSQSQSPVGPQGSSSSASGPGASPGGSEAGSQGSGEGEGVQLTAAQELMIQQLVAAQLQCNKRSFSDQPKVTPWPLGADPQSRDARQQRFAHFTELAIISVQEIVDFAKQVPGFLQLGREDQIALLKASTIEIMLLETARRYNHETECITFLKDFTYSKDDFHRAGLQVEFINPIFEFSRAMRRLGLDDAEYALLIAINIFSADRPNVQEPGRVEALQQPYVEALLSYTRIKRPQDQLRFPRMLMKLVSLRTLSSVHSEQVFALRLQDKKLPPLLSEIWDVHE
Numbers stand for hits; i = inactive; nt = not tested or not shown. Most compounds without a hit are left out; they make up all but 4.1% or so of the library.

SMILES	hcDAF-12 act	DAX1 inh-1	DAX1 inh-2	hgDAF-12 ag	ssDAF12 agonist	hgDAF12 ag	LXRb DAF12 ctr
Cc1ccc(NC(=O)c2cc3cccc([N+](=O)[O-])c3[nH]2)cc1	i	i	i	13.4	1.3	18.8	i
CN1CCCN(C(=O)C2CCN(c3ncnc4c3sc3cccc(F)c34)CC2)CC1	i	nt	i	i	i	nt	nt
C=CCN1C(=O)[C@@H](CC(=O)N2CCSCC2)[C@]2(C(=O)OC)CCCCC=C12	i	nt	i	17.4	i	i	i
CN(C(=O)c1cccc(NC(=O)Cc2ccc(NC(=O)C3CCCN(C(=O)c4ccccc4)C3)cc2)c1)C1CC1 (stereo unspecified)	i	nt	i	i	i	nt	nt
COC(=O)NCN1C(=O)C2C3C=CC(C3)C2C1=O (stereo unspecified)	i	i	i	i	i	nt	nt
Cc1cc(C)n(-c2ncnc3sc4c(c23)CC(C)CC4)n1 (stereo unspecified)	i	i	i	i	i	nt	nt
COCCCN=C1NN=C(c2cc(C)n(Cc3ccco3)c2C)CS1	i	i	i	15	1.6	i	i
COc1ccc(-c2csc(N=C(N)N)n2)cc1	i	i	i	16	i	11	i
O=C(Nc1ccc2ccccc2n1)C1CCCCC1	i	nt	i	14.7	i	15.6	i
CCn1nnnc1SCC(=O)Nc1ccc(OC)cc1	i	i	i	i	i	nt	nt
O=C(/C(N=Nc1cccc(C(F)(F)F)c1)=C(/O)c1cccs1)C(F)(F)F	i	i	i	i	i	nt	nt
Cc1ccc(C(=O)NCCCc2ccccc2)c(C)c1	i	6.8	i	14.8	i	15.9	i
CC(=O)c1ccc(NC(=O)c2ccc3snnc3c2)cc1	i	i	i	14	i	12	i
Cc1ccc(NC(=O)c2ccc3[nH]c(=O)c(=O)[nH]c3c2)nc1	i	i	i	i	i	nt	nt
CCC(=O)c1ccc(OCc2ccc(C(=O)OC)cc2)cc1	i	i	i	15.7	i	15.5	i
COc1ccc(OC)c(CN2C(=O)c3ccnn3CC2(C)c2nnnn2C2CCCC2)c1 (stereo unspecified)	i	nt	i	i	i	nt	nt
CC(C)NC(=O)[C@]1(C#N)CC(=O)N(C)[C@@H]1c1ccccc1	i	nt	i	i	i	nt	nt
CCN(CC)c1ccc(/C=N/NC(=O)c2cnccn2)cc1	i	i	i	18.0	i	18.0	i
COc1cccc(NC(=O)CN(C)C(=O)C2=COCCO2)c1	i	i	i	i	i	nt	nt
Cc1nc(C(C)NC(=O)CCc2nnc(CCCc3ccccc3)o2)c(C)s1 (stereo unspecified)	i	i	i	13.2	i	i	i
Cc1cccc(NC(=O)CSc2ncnc3sc4c(c23)CCCC4)c1	i	nt	i	i	i	nt	nt
O=C(Nc1ccc2c(c1)OCO2)c1n[nH]c(=O)c2ccccc12	i	i	i	18	i	i	i
C=CCN1C=CC(=C/C=C(/C#N)C(=O)OCC)C=C1	5.6	i	i	16	i	16	i
Fc1ccc(Nc2nc3ccccc3s2)cc1	i	i	i	26.1	i	12.1	i
COc1ccc(/C=C/C(=O)c2ccccc2)c(OC)c1	i	i	i	14.0	i	13.6	i
SMILES	hcDAF-12 act	DAX1 inh-1	DAX1 inh-2	hgDAF-12 ag	ssDAF12 agonist	hgDAF12 ag	LXRb DAF12 ctr
COc1cccc(/C=C2\CC3(OC(=O)C4CCCCC4)CCCN2C3)c1 (stereo unspecified)	i	nt	i	i	i	nt	nt
Cn1cccc1C(=O)N/N=C/c1c(Cl)cccc1Cl	5.9	i	i	13	i	12	i
COc1ccc(OCc2cc(C(=O)N(C)Cc3cnccn3)no2)c(Cl)c1	i	i	i	i	i	nt	nt
O=C(Nc1ccc(Cl)cn1)c1cccc(F)c1	i	i	i	17.2	i	16.8	i
O=C(Nc1cccc(C(=O)Nc2ccc(Cl)cn2)c1)c1ccccc1	i	i	i	i	i	nt	nt
CC(C)CC(=O)Nc1nnc(-c2ccco2)s1	i	i	i	i	i	nt	nt
Cc1ccsc1/C=C1\Oc2cc(O)ccc2C1=O	i	i	4.5	24	i	i	i
Cc1nc(Nc2ccc(S(N)(=O)=O)cc2)sc1-c1ccccc1	i	i	i	i	i	nt	nt
CCN(CC)c1ccc2cc(C(=O)Nc3ccccn3)c(=O)oc2c1	i	i	i	14.3	i	17.5	i
CCn1ccc(C(=O)Nc2ccccc2Cl)n1	i	i	4.3	13.7	i	14.5	i
O=C(Nc1nccs1)c1cn2ccccc2n1	5.8	i	i	15	i	14	i
Nc1cc2sc(-c3ccc(C(=O)O)cc3)nc2cc1Cl	i	i	i	i	i	nt	nt
Nc1nc(Nc2cccc(F)c2)nc2ccccc12	6.1	i	i	14.0	i	15.9	i
COc1ccc(/C=C/C(=O)c2ccc3c(c2)OCO3)c(OC)c1	i	i	i	23.8	i	17.2	i
O=C(c1ccc(-c2cccc(Cl)c2Cl)o1)N1CCOCC1	i	i	4.0	17.1	i	15.5	i
O=C(N/N=C/c1cccc(C(F)(F)F)c1)c1ccccc1O	i	i	i	i	i	nt	nt
CCN(CC)c1ccc(/C=N/NC(=O)c2ccco2)cc1	i	i	i	16.7	i	20.8	i
CC(C)(C)n1cnc2cc(NCc3ccc(Br)cc3)ccc21	i	4.2	i	17.4	i	12.8	i
O=C(NN1C(=O)c2ccccc2NC1c1ccco1)c1ccc([N+](=O)[O-])cc1 (stereo unspecified)	i	i	i	18	i	i	i
CC(C)CN1C[C@@H]2CSCCS(=O)(=O)N2C1=O	i	nt	i	i	i	nt	nt
O=C(Nc1ccc(N2CCOCC2)cc1)c1nc2ccccc2s1	i	i	4.3	17.7	i	15.1	i
N#Cc1cccc(C(=O)N2CCC(Oc3cccnc3)CC2)c1	i	nt	i	i	i	nt	nt
O=S1(=O)c2ccc(Br)cc2OC[C@H](Cc2ccccc2)N1Cc1cn(Cc2ccc(Br)cc2)nn1	i	nt	i	i	i	nt	nt
CCN(CC)C(=O)CC[C@H]1CC[C@]2(CCCN(Cc3ccc(N(C)C)cc3)C2)O1	i	nt	i	i	i	nt	nt
CCN(CC)c1ccc(NC(=S)NC(=O)c2ccco2)cc1	i	i	i	16.1	i	i	i
CCOc1ncccc1C(=O)OCc1ccc(C(=O)OC)cc1	i	i	i	14.8	i	12.3	i
CCn1ccc(C(=O)Nc2cccc(Cl)c2)n1	i	i	i	15.4	i	i	i
CC(=O)Nc1ccc(N=Cc2ccc(OCc3ccccc3)cc2)cc1	i	i	i	13.6	i	10.9	i
O=C(N/N=C/c1sc(=O)n(-c2ccccc2)c1Cl)c1ccccc1	i	i	i	23.7	i	15.8	i
O=C1Nc2ccc(Br)cc2/C1=C/C(=O)c1ccc2c(c1)OCO2	i	i	i	i	i	nt	nt

High-throughput results deposited in PubChem BioAssay by The Scripps Research Institute Molecular Screening Center.
